# The campaign covered roughly 71,000 compounds. About 1,800 (2.5%) were called active. Another 26% or so got no clear call; they are omitted. Calls follow the shape of the dose curve; as a rule, active = well fitted activation curve with a large enough effect in the signal ratio, with a control signal flat (not every such curve was filed as active); inconclusive = small, poorly fitted or top-dose-only effect, or effect the other way, or a change in a side signal; inactive = flat fitted curve, though single readings scatter; the % refers to the signal ratio. Shown is part of a subset that was picked to be rich in actives.
# Experiment: Cell signaling CRE-BLA (Fsk stim); as to activity change, negative = inhibition: % of control where 0% means no effect
# Conditions: CHO CRE-bla reporter (cAMP response element driving beta-lactamase), forskolin EC10, beta-lactamase ratio; series mostly up to 38.2 µM; activity change, negative = inhibition: at the top concentration
# Summary of the method: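 Cells were plated overnight at 37 °C, exposed to compound titrations plus EC10 NKH 477 for 3 h, then given CCF4 dye for 2 h at room temperature. Blue/green (460/530 nm) ratio was converted to %Activity and AC50 values calculated.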
# Potency is read from the fitted curve at half-maximal effect.
Compound,"activity change, negative = inhibition",Potency
Cc1nn2c3ccccc3nc2n(C)c1=O,-1.15% (inactive),–
CS(=O)(=O)N1CCN(C(=O)Cc2ccccc2)CC1,2.13% (inactive),–
COc1ccc(-n2nnc3c(=O)n(CC(=O)N4CCC(Cc5ccccc5)CC4)cnc32)cc1,-7.64% (inactive),–
CCSc1nc(C)nc2c1oc1ccccc12,–,12.6 µM (active)
Cc1ccc(N2C(=O)CC(NCc3ccc4c(c3)OCO4)C2=O)cc1Cl (stereo not given),-2.37% (inactive),–
CC1C(c2ccccc2)=[N+]([O-])C2(CCCC2)N1O (stereo not given),-1.15% (inactive),–
CCOC(=O)c1sc(NC(=O)CCN2CCOCC2)c(C(=O)OCC)c1C,7.36% (inactive),–
O=C(Nc1cccc(F)c1)c1ccc(S(=O)(=O)N2CCCC2)cc1,-0.683% (inactive),–
O=C(OCc1nnc(-c2ccccc2)o1)c1ccc2c(c1)C(=O)N(CCc1ccccc1)C2=O,14.8% (inactive),–
CCOc1cc2[nH]c(=S)n(CCCN3CCCC3=O)c(=O)c2cc1OCC,0.0831% (inactive),–
CCOc1ccccc1N(CC(=O)Nc1ccccc1C(=O)OC)S(C)(=O)=O,12.2% [at 7.6 µM] (inactive),–
CCc1ccc(N(CC)c2ncnc3nc[nH]c23)cc1,-5.12% (inactive),–
CCOC(=O)NC(C(F)(F)F)(C(F)(F)F)P(=O)(c1ccccc1)c1ccccc1,-3.9% (inactive),–
Cc1cnc(CNc2nc(-c3cccnc3)nc3ccccc23)cn1,–,12.6 µM (active)
O=C1C(c2[nH]c3ccccc3c2O)=Nc2ccccc21,-11.5% (inactive),–
O=C(CC1(O)C(=O)N(CN2CCOCC2)c2ccccc21)c1ccccc1 (stereo not given),1.72% (inactive),–
COc1ccccc1N1CCN(C(=O)c2cn(-c3ccccc3)nc2-c2cccnc2)CC1,-9.11% (inactive),–
CC1CCCC(N2CCN(C(=O)c3ccc(F)cc3)CC2)C1 (stereo not given),0.17% (inactive),–
CCOC(=O)C(CCOc1cccc(CC)c1)C(=O)OCC,-0.602% (inactive),–
COc1ccc(N)c(OC)c1,8.82% (inactive),–
Cc1cc(NC(=O)CCC2COc3ccccc3O2)no1 (stereo not given),-1.78% (inactive),–
CCCC[C@@H]1C[C@H]1C(NC(=O)c1ccco1)c1ccc(C(=O)OC)cc1 (stereo not given in full),4.18% (inactive),–
N[C@@H](C(=O)O)c1ccc(P(=O)(O)O)cc1,3.09% (inactive),–
O=C(O)CCC(=O)NCc1ccc2[nH]c3c(c2c1)CCCC3,-4.41% (inactive),–

Compound,"activity change, negative = inhibition",Potency
CCOC(=O)c1cc2n(c1C)-c1ccccc1C2=O,–,15.8 µM (active)
CCCCNC(=O)CSc1nccn1Cc1ccccc1,-2.35% (inactive),–
COc1ccc(OC)c(NC(=O)CSc2nc(N)c(-c3ccccc3)c(=O)[nH]2)c1,–,12.6 µM (active)
COc1cccc(-c2nn(C)c3sc(C(=O)N4CCN(c5ccccc5)CC4)cc23)c1,–,2.51 µM (active)
CCOC(=O)N1CCN(C(=O)c2cc3c(-c4ccc(Cl)cc4)nn(C)c3s2)CC1,5.94% (inactive),–
CC(C)OC(=O)CN1C(=O)c2ccccc2C1=O,-2.74% (inactive),–
N#Cc1c(NC(=O)CSc2nc3ccccc3c(=O)n2Cc2ccco2)sc2c1CCCC2,-3.2% (inactive),–
CCNc1ncc2ncc(=O)n(Cc3cccc(OC)c3)c2n1,-14.8% (inactive),–
O=S(N1CCCCCC1)C12CC3CC(CC(C3)C1)C2 (stereo not given),6.48% (inactive),–
Oc1c(C(c2cccs2)N2CCN(c3ccc(F)cc3)CC2)sc2ncnn12 (stereo not given),10.8% (inactive),–
Cc1cccc(Br)c1,-6.01% (inactive),–
CCOC(=O)c1c(-n2cnnn2)sc(C)c1C,12.6% (inactive),–
CCCc1cc(=O)[nH]c(SCC(=O)OCc2ccccc2)n1,-2.25% (inactive),–
COc1cccc(Cn2c(=O)c(C)nc3cnc(Oc4ccccc4)nc32)c1,–,10 µM (active)
C=CCn1c(CC(=O)Nc2cccc(OC)c2)nnc1SCC(=O)NC1CCCCC1,-2.75% (inactive),–
Cc1cc(NC(=O)CN2CCCCC2C)nc2c1c(=O)oc1ccccc12 (stereo not given),15.3% (inactive),–
CCN1C(=O)c2cccc3c(N)ccc1c23,–,10 µM (active)
CCn1c(SCC(=O)Nc2cc(C)ccc2C)nnc1-c1cnccn1,–,3.16 µM (active)
Cc1ccccc1C(=O)O,-1.28% (inactive),–
COC(=O)[C@@]1(Cc2ccc(F)cc2)[C@H]2c3cc(C(=O)N4CCCC4)n(C[C@H](O)CO)c3C[C@H]2CN1C(=O)c1ccccc1,-11.3% (inactive),–
CCNc1ncc2ncc(=O)n(CCc3ccccc3)c2n1,-12.5% (inactive),–
O=C(CN1C(=O)C2C3C=CC(C3)C2C1=O)NCC1COc2ccccc2O1 (stereo not given),-0.372% (inactive),–
O=S(=O)(NCC1CCCO1)c1ccc2ccccc2c1 (stereo not given),0.294% (inactive),–
COc1ccccc1CCn1c(=O)c(-c2cn(C)c3ccccc23)nc2cncnc21,–,0.398 µM (active)

Compound,"activity change, negative = inhibition",Potency
COCc1cc(C)nc(Nc2cc(C)ccc2C)c1C#N,12.3% (inactive),–
c1ccc2c(Nc3ccncc3)nc(-c3ccc4c(c3)OCO4)nc2c1,–,12.6 µM (active)
COc1cccc(-n2c(Cc3cc(=O)[nH]c(=O)[nH]3)nnc2SCC(=O)Nc2ccccc2)c1,0.481% (inactive),–
O=C1c2cccnc2C(=O)N1Cc1cccs1,-18.3% (inactive),–
CCOC(=O)NCc1ccc2c(c1)OCO2,-2.53% (inactive),–
CC/C=C/C/C=C/C/C=C/CCCCCCCC(=O)OCC,7.6% (inactive),–
CC1CCc2sc3nc(N4CCN(CCO)CC4)n4ncnc4c3c2C1 (stereo not given),–,5.01 µM (active)
COC(=O)c1sc(NC(=O)c2csc3c2CCCC3)nc1C,18.1% (inactive),–
C=CCn1c2ccccc2c2nnc(SC(CC)C(=O)Nc3nc(C)c(C(=O)OCC)s3)nc21 (stereo not given),–,1.26 µM (active)
c1ccc(-n2ncc(-c3nn[nH]n3)n2)cc1,-8.34% (inactive),–
CC1CN(c2cc(=O)n(Cc3ccc(F)cc3)c(=O)[nH]2)CC(C)O1 (stereo not given),-4.71% (inactive),–
COc1ccc(-c2csc(N3CCN(Cc4ccc5c(c4)OCO5)CC3)n2)cc1,-10.5% (inactive),–
O=P(O)(CN1CCCCC1)CN1CCCCC1,-2.2% (inactive),–
CCn1cc(C(=O)NCC2COc3ccccc3O2)c2cc(OC)c(OC)cc2c1=O (stereo not given),–,1.58 µM (active)
COc1ccc(-n2c(SC)nc(O)cc2=O)cc1,-26.5% [at 7.6 µM] (inactive),–
Cn1c(CNC(=O)C(C)(C)C)nc2ccccc21,4.87% (inactive),–
O=C(CC1CCCCC1)Nc1c2c(nn1-c1ccc(F)cc1)CS(=O)(=O)C2,-0.0676% (inactive),–
COc1cc(-c2nn3c(-c4cccc(C)c4)nnc3s2)cc(OC)c1OC,–,1.58 µM (active)
Cn1c(-c2ccc(C(=O)c3ccccc3)s2)nc2ccccc21,–,2 µM (active)
COc1ccc(-n2nnc3c(=O)n(CC(=O)OCc4ccccc4)cnc32)cc1,6.57% (inactive),–
CSc1nnc(-c2ccncc2)n1CCCN1CCCC1=O,0.937% (inactive),–
C[C@@H]1O[C@@H](O[C@@H]2[C@@H](O)[C@H](OCCc3ccc(O)c(O)c3)O[C@H](CO[C@@H]3O[C@H](CO)[C@@H](O)[C@H](O)[C@H]3O)[C@H]2OC(=O)/C=C/c2ccc(O)c(O)c2)[C@H](O)[C@H](O)[C@H]1O,-1.8% (inactive),–

# From PubChem BioAssay AID662 (National Center for Advancing Translational Sciences (NCATS), 2007)
